# Assay results: PubChem BioAssay AID1035475 (Broad Institute, 2014)
# Potency and affinity values are given separately. Records with an inconclusive call do not appear. A call without a number means that no potency is given here. Calls of active or inactive are those of the source.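 The calls were made as follows: active = fluorescent signal drops by 40% or more, counted as a hit; inconclusive = no clear call, values can overlap the other calls; inactive = the rest, including any activity in the opposite direction.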
# Experiment: blockers of FN fibrillogenesis by fibroblasts – AH1F cells, Alexa488-FN fluorescence, cherry-picks, dose response (AID 1035475);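 also: AH1F fibroblasts incorporating labeled fibronectin into their extracellular matrix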
# Settings: Alexa488-fibronectin deposition fluorescence, overnight; series mostly up to 35 µM
row,SMILES,outcome
1,C[C@@H]1CN([C@@H](C)CO)C(=O)c2cc(-c3ccccc3)cnc2O[C@@H]1CN(C)Cc1ccccc1,inactive
2,N#C[C@@H]1[C@H](c2ccccc2C2=CCCCC2)[C@H](CO)N1S(=O)(=O)c1ccccc1,inactive
3,COc1cccc(-c2ccc3c(c2)[C@@H]2[C@@H](CCN2S(=O)(=O)c2cccc(OC)c2)[C@@H](CO)N3)c1,inactive
4,C[C@H](CO)N1C[C@H](C)[C@H](CN(C)C(=O)c2cccc(F)c2)Oc2ncc(-c3ccccc3)cc2C1=O,inactive
5,Cc1cc(C)n2ncc(C(=O)NCc3ccc(Cl)cc3)c2n1,inactive
6,O=c1c2cc(N3CCOCC3)ccc2[nH]c(=S)n1Cc1ccc(Cl)cc1,inactive
7,COc1cccc(CNC(=O)CCc2nnc3ccc(NCCCN4CCCC4=O)nn23)c1,inactive
8,Cn1cnc(S(=O)(=O)N2CCN(c3ccccc3)CC2)c1,inactive
9,CC1CN(C(=O)c2cc3c(=O)n4ccccc4nc3n2C)CC(C)O1 (stereo not drawn),inactive
10,CC(C)C(=O)Nc1ccc2c(c1)C(=O)N(C)[C@@H]1CC[C@H](CC(=O)O)O[C@@H]1CO2,inactive
11,C[C@H]1CN([C@@H](C)CO)C(=O)c2cc(NC(=O)CCCN(C)C)ccc2O[C@H]1CN(C)Cc1ccc(-c2ccccc2)cc1,inactive
12,COCC(=O)Nc1ccc2c(c1)C(=O)N(C)[C@H]1CC[C@H](CC(=O)NCc3ccccc3Cl)O[C@@H]1CO2,inactive
13,C[C@H](CO)N1C[C@H](C)[C@H](CN(C)C(=O)Nc2cccc3ccccc23)Oc2c(NC(=O)Nc3ccc(C(F)(F)F)cc3)cccc2C1=O,inactive
